In the library only some 5.5% were active in any assay of this set; here they are far more common.
MBNL1-CUG inh – MBNL1-poly(CUG) RNA binding inhibition; Q9NR56; TR-FRET MBNL1-His/biotin-(CUG)12 binding, 665/545 ratio; Potency, µM (titrated, usually from 57.5 µM), without a hit: top-dose activity change, negative = inhibition, usual class: inhibitors; 0.036% of 280,000 active; AID 2675; active = well fitted inhibition curve with a large enough effect in the signal ratio, with a control signal flat, not every such curve was filed as active; inconclusive = small, poorly fitted or top-dose-only effect, or effect the other way, or a change in a side signal; inactive = no such curve, though single readings can be large or run the other way; the % refers to the signal ratio; also: potency is read from the fitted curve at half-maximal effect; % is scaled to controls: 0 for no effect and ±100 for the full control effect
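His-tagged MBNL1 binding to biotinylated (CUG)12 RNA was measured by TR-FRET using terbium anti-His antibody (0.055 ng/ul final) and streptavidin-XL665 (5 nM final). Compounds were titrated 92 nM to 58 uM; 60 min at room temperature.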
CtBP-E1A inh – CtBP/E1A binding inhibition | AlphaScreen GST-E1A/His-CtBP binding, 1536-well; active compounds read low | activity change, % (concentration not given with the values) | 0.49% of 340,000 active; in the data active = activity change below about -65%; inconclusive = mostly about -30% to -63%; also: % is scaled to controls: 0 for no effect and ±100 for the full control effect
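GST-E1A and His-tagged CtBP (125 nM each as 5X stock) were preincubated with pin-transferred compound for 2 h at 37 °C in the dark, then glutathione donor and nickel acceptor beads were added for 1 h before AlphaScreen reading.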
Six1-Eya2 inh – Six1/Eya2 interaction inhibition | 0.56% of 360,000 active | AlphaScreen GST-Six1/His-Eya2 binding, biochemical; active compounds read low | Q15475+O00167 | activity change, % (test concentration not listed); in the data active = activity change below about -65%; inconclusive = mostly about -30% to -63%; also: % is scaled to controls: 0 for no effect and ±100 for the full control effect
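GST-Six1 + His-Eya2 (5X stock: 250/500 nM); Tris pH 8.0, 300 mM NaCl, 0.05% BSA, 0.02% Tween 20; GSH donor/Ni acceptor beads; 1 h 37 °C dark; AlphaScreen readout.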
CBFb RUNX1 block – blocks binding between human CBF-beta and RUNX1; Potency, µM (highest dose often 59.8 µM), without a hit: top-dose activity, negative = inhibition, most hits filed as inhibitors; 230,000 tested, under 10 active; Q01196+Q13951; AlphaScreen CBFb-His/RUNX1-biotin binding, biochemical; also: % of control where 0% means no effect
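Compounds were screened at multiple concentrations against a preformed CBF-beta(His)/RUNX1(biotin) complex (30 nM of each) for 15 min at room temperature, followed by 90 min with nickel and streptavidin beads and AlphaScreen reading.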
Gal4-VP16 FLuc – Gal4-VP16 reporter inhibition counter-screen; Drosophila S2 Gal4-VP16 UAS-luciferase, luminescence, 20 h; Potency, µM (highest dose often 53.6 µM), inactives show at the top dose activity, negative = inhibition, usual class: inhibitors; 3.5% of 310,000 active; AID 2546;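 also: Gal4-VP16 expression switched on by copper sulfate through the metallothionein promoter; potency is read from the fitted curve at half-maximal effect; % is scaled to controls: 0 for no effect and ±100 for the full control effect; nearly all actives have a fitted effect of over 50% in size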
RORg inh – ROR gamma (mouse) transcription inhibition. 5.4% of 310,000 active. Potency, µM (highest dose often 53.6 µM), for the others: top-dose activity change, negative = inhibition, most hits filed as inhibitors. Drosophila S2 Gal4-RORgamma UAS-luciferase reporter, 20 h. AID 2551; also: potency is read from the fitted curve at half-maximal effect; % is scaled to controls: 0 for no effect and ±100 for the full control effect; nearly all actives have a fitted effect of over 60% in size
Target sequence (P51450 whole entry, looked up, the tested form may be a part): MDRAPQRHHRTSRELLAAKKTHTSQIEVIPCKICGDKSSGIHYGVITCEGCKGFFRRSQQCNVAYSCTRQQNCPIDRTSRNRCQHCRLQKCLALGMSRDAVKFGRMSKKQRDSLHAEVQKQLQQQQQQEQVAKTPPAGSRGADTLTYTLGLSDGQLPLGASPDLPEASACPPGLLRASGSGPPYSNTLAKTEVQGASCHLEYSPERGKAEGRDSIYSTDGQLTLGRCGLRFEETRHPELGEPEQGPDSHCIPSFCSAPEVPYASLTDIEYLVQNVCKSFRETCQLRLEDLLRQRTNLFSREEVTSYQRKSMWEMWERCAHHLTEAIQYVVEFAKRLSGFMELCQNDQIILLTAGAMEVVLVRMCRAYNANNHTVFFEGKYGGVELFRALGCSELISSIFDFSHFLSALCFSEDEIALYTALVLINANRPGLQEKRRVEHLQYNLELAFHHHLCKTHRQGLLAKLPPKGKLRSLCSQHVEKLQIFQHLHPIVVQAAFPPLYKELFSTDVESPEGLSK
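Luciferase reporter read in Schneider cells carrying Gal4-RORγ (mouse) and UAS-Photinus luciferase; cells given compound 1 h before 700 uM copper sulfate induction, then incubated 20 h at ambient temperature.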
The depositor's hits bear a star; ? = inconclusive; . = no result shown; [ ] = another dose, or the depositor's remark. Unless noted, calls follow the shape of the dose curve; as a rule, active = well fitted curve in the direction sought with a large enough effect; inconclusive = small, poorly fitted or top-dose-only effect, or another doubt; inactive = no such curve, though single readings can be large; an effect the other way counts as inactive or inconclusive.

SMILES | MBNL1-CUG inh | CtBP-E1A inh | Six1-Eya2 inh | CBFb RUNX1 block | Gal4-VP16 FLuc | RORg inh
CC(=O)NC(=S)NNC(=O)CCc1ccccc1 | 3.1% | -5.3 | -7.2 | -6.1% | -6.0% | 34.4%
CCCCc1n[nH]c(=S)n1Cc1ccc(Cl)cc1 | -1.7% | 0.9 | -1.0 | 2.0% | 7.08µM* | 3.98µM*
COc1ccc2c(c1)-c1nc(/N=C/c3c(O)ccc4ccccc34)sc1CC2 | . | -9.8 | -20.3 | -10.5% | ? | 15.8µM*
CCOc1ccc(-c2[nH]ncc2Oc2cccc(OC)c2)c(O)c1 | 3.2% | -4.7 | -0.6 | 0.8% | ? | 11.2µM*
Oc1ccccc1/C=N/n1c(-c2ccccc2)n[nH]c1=S | -4.0% | 3.2 | -10.1 | . | -20.5% | 11.2µM*
CC1CCCC(NC(=O)CSC2CCCCC2)C1C (configuration not stated) | -1.1% | 8.4 | 2.5 | 10.7% | ? | 10.5%
O=C(Nc1ccc2ccccc2c1)c1cnccn1 | 11.1% | -6.5 | -3.7 | 1.3% | -4.8% | 20.2%
Cc1ccc(NCc2n[nH]c(=S)n2-c2cccc(Cl)c2)cc1 | 2.6% | 2.8 | -4.9 | -7.0% | -27.7% | 7.94µM*
CCCCC/C=C\CC1OC1C/C=C\C/C=C\CCCC(=O)O (configuration not stated) | . | . | . | 14.2% | 3.5% | -4.1%
S=C(NCCCN1CCOCC1)NN=C1c2ccccc2-c2ccccc21 | . | -18.8 | ? | . | . | .
COc1cc(/C=C2/C(=O)ON=C2C)cc(Cl)c1O | 12.2% | 9.7 | -2.9 | . | ? | 12.6µM*
CCc1ccc(NC(=O)CSc2ccc(-c3ccccn3)nn2)cc1 | 5.2% | ? | ? | . | ? | -13.5%
CCc1ccc(CN(C)Cc2nc(Cc3cccc(C(F)(F)F)c3)no2)nc1 | 1.1% | 0.0 | -26.7 | 3.3% | ? | 2.24µM*
Cc1cc(NC2CCCC2)n2ncc(-c3ccccc3)c2n1 | -5.3% | 58.4 | 34.8 | . | 8.91µM* | 7.08µM*
O=C(NC1CCCC1)O[C@@H]1C(=O)c2cc(Br)ccc2O[C@H]1c1ccc2c(c1)OCO2 | . | . | . | -3.4% | 1.7% | 9.9%
O=C1CS/C(=N/N=C/c2cccs2)N1 | 12.7% | -22.9 | -6.6 | -1.4% | ? | 0.562µM*
COc1ccc(Cn2c(SCc3ccc(C)cc3)nc3cc(OC)c(OC)cc3c2=N)cc1Cl | ? | -20.9 | -9.3 | 17.1% | 1.41µM* | 3.98µM*
COc1ccc(OC)c(/C=C/C(=O)OCC(=O)Nc2cccc(C(C)=O)c2)c1 | . | -14.6 | -3.3 | ? | 1.2% | 41.5%
O=C(CCNC(=O)c1ccccc1)OCC(=O)c1ccccc1 | -7.2% | 3.1 | 4.1 | -0.1% | -15.6% | 4.1%
Cc1cc(OCC(=O)OCC(=O)NC2CCS(=O)(=O)C2)ccc1Cl (configuration not stated) | . | 4.9 | 2.4 | . | . | .
Clc1ccc(OCCSCc2nc3ccccc3[nH]2)cc1 | -15.2% | -1.7 | -6.6 | 14.0% | 5.01µM* | 5.01µM*
Cc1ccnc2nc(C(=O)OCC(=O)NC3CCCC(C)C3C)nn12 (configuration not stated) | . | 0.0 | -15.8 | . | . | .
c1ccc(N=Nc2ccc3cccccc2-3)cc1 | . | -89.7* | -98.4* | . | . | .
C=CCc1cc(C(=O)N2CCCCC2)ccc1O | 6.2% | -0.6 | 4.3 | 1.6% | . | -3.6%[0.365 µM]
CCOC(=O)C(Cc1c[nH]c2ccccc12)NC(=O)c1ccccc1Br (configuration not stated) | -6.1% | -0.6 | -11.6 | . | ? | 8.91µM*
SMILES | MBNL1-CUG inh | CtBP-E1A inh | Six1-Eya2 inh | CBFb RUNX1 block | Gal4-VP16 FLuc | RORg inh
Cc1cccc(NC(=S)NCc2ccc3c(c2)OCO3)c1 | . | 12.3 | 0.1 | -3.4% | 15.8µM* | 11.2µM*
CCCCN1C(=S)NC[C@@H]1c1ccccc1 | 0.9% | -20.4 | 5.4 | 8.6% | 12.6µM* | 2.82µM*
COc1cccc(-c2cc(C(=O)N/N=C/c3ccco3)c3ccccc3n2)c1 | 14.5% | -9.1 | ? | . | 7.08µM* | 3.16µM*
CCC1CC=CC2C1C(=O)N(Cc1ccccc1)C2c1ccc(OC)c(Cl)c1 (configuration not stated) | . | . | . | -3.7% | ? | 24.7%
COc1ccccc1/C=N\NC(=O)c1ccc(COc2ccc(C)c(C)c2)o1 | . | -16.8 | -3.5 | . | . | .
CCOC(=O)c1c(-c2ccc(OC)cc2)csc1/N=C/N(C)C | ? | 3.5 | 12.4 | -0.1% | 0.0% | 6.8%
COc1ccc(O)c(/C=N/NC(=O)c2cc(=O)[nH]c3ccccc23)c1 | 18.6% | ? | -91.9* | . | -6.8% | -43.5%
COc1ccc(C)cc1N(C(=O)c1ccco1)C(C(=O)NC1CCCC1)c1ccc(N2CCOCC2)cc1 (configuration not stated) | -0.5% | 0.0 | -12.7 | . | 2.1% | 27.3%
COc1ccc(NC(=S)NC23CC4CC(CC(C4)C2)C3)cc1OC | 4.8% | 0.0 | 24.3 | . | 3.55µM* | 1.26µM*
N#CC1=C(N)Oc2c(ccc3cccnc23)C1c1cccnc1 (configuration not stated) | ? | -92.2* | -90.8* | ? | -13.8% | 6.8%
COC(=O)c1sc(NC(=S)NC(=O)c2ccc(F)cc2)nc1C | 6.8% | . | . | 6.7% | -4.9%[10 µM] | 0.3%
CCc1ccc(NC(=O)Nc2cccc(OC)c2)cc1 | -0.9% | 0.0 | 2.1 | 13.4% | ? | 9.9%
COc1ccc(/C=N/N=C2/NC(=O)C(c3ccccc3)S2)c(OC)c1 (configuration not stated) | -1.1% | -7.3 | -6.7 | -6.3% | -2.9%[0.365 µM] | 14.1µM*
C=CCNC(=S)N1CCN(c2ccccc2Cl)CC1 | -3.0% | . | -2.3 | 14.8% | 7.5% | -23.6%
FC(F)(F)c1cnc(-c2cnc(-c3ccccn3)nc2)c(Cl)c1 | . | . | -3.7 | -8.4% | -10.8% | 5.62µM*
CCC1CCCCN1S(=O)(=O)c1ccc(C(=O)Nc2nnc(C3=COCCO3)o2)cc1 (configuration not stated) | 0.4% | -5.7 | 2.6 | . | 1µM* | 0.891µM*
Cc1cc(Cl)ccc1NC(=S)NCCc1ccc(S(N)(=O)=O)cc1 | . | 1.5 | -2.5 | . | . | .
